# Measurements as given in PubChem BioAssay (NCI).
# This is part of a sample that, as a whole, favours compounds with a hit. Of some 83,000 tested, about 20% had one in any assay.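 Activity criterion: percent growth below 10, measured after cells in 96-well plates were exposed to a single compound concentration for 48 hours.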 Values without a mark were called inactive. Calls of active or inactive are those of the source.
# System: OVCAR-4 ovarian
# Assay: NCI-60 one-dose screen, 48 h (100 = growth as untreated, 0 = no growth, -100 = all killed)
# Settings: 10 µM
# Protocol: Growth inhibition of the OVCAR-4 human tumor cell line is measured as a screen for anti-cancer activity. Cells are grown in 96 well plates and exposed to the test compound for 48 hours. Compounds are tested at a single concentration, which is 10^-5 M for most compounds. The reported endpoint is percent growth (GI% or GIPRCNT), where numbers from 0 - 100% represent growth inhibition, and numbers from -100% - 0 represent cell death. For example, a value of 40 represents 60% growth inhibition. A value of 0 means no net growth occurred over the course of the experiment. A value of -40 indicates 40% of cells at the beginning of the experiment died by the end of the experiment. A value of -100 means all cells are dead at the end of the experiment.
# NCI-60 Human Tumor Cell Lines Screen was performed using the standard one-dose NCI protocol, which is described in more detail at https://dtp.cancer.gov/discovery_development/nci-60/default.htm.
# Compounds with GIPRCNT values below 10 were considered active. Activity score was based on GIPRCNT using the following formula: […]
# Score is 0 for GIPRCNT values of 100 or above, 50 for GIPRCNT values of 0, and 100 for GIPRCNT values of -100.
row,SMILES,growth
1,COc1cc([C@@H]2c3cc4c(cc3C(Br)[C@H]3COC(=O)[C@H]23)OCO4)cc(OC)c1OC (stereo not given in full),17.3%
2,Oc1[nH]c2ccc(Cl)cc2c1/C=c1/ccc2c(c1)N=C(c1cccs1)N=2,52.3%
3,COc1ccc(/C=C/C(=O)Nc2ccc(-c3nc4ccc(F)cc4s3)cc2)cc1,83.2%
4,Cc1cccc2c(NCCN(C)C)c3cccc(C(=O)NCCN(C)C)c3nc12,-44% (active)
5,ClC(Cl)(Cl)c1nc2nccnc2[nH]1,97.3%
6,CCN1CCN(c2nc3ccccc3c3c(=O)c4ccccc4sc23)CC1,55.2%
7,COc1cc2cc3c(nc2cc1OC)CCN3Cc1ccc(NC(=O)Nc2ccc(F)cc2F)cc1,61.2%
8,O=C(Nc1cccc(-n2cc(-c3ccncc3)c(-c3cc(O)cc(Cl)c3)n2)c1)c1ccc(N2CCOCC2)c(C(F)(F)F)c1,77.1%
9,O=C1/C(=C\c2ccc(F)cc2)CN(C(=O)c2ccccc2F)C/C1=C\c1ccc(F)cc1,-5.48% (active)
10,Cc1ccc(CC#N)cc1C,109%
11,CC12O[C@H](C[C@@H](O)[C@H]1O)n1c3ccccc3c3c4c(c5c6ccccc6n2c5c31)C(=O)N(CCCN)C4=O,61%
12,COc1cc(/C=C2\Oc3cc(OCC(=O)c4ccccc4)ccc3C2=O)cc(OC)c1OC,109%
13,Oc1[nH]c2ccc(Cl)cc2c1/C=c1/ccc2c(c1)N=C(c1cc(F)cc(F)c1)N=2,68.5%
14,O=C1/C(=C\c2ccc(Br)cc2)CN(C(=O)c2ccccc2F)C/C1=C\c1ccc(Br)cc1,18.2%
15,CN(C)CCCn1c(=O)c2ccccc2c2cnc3[nH]ccc3c21,2.71% (active)
16,CN(C)c1ccc(Cc2ccc(N(C)C)cc2Cl)c(Cl)c1,78.6%
17,Clc1ccc(Nc2ccnc(NCCCNc3ccnc4cc(Cl)ccc34)n2)cc1,6.79% (active)
18,O=C(Nc1ccc(Cl)c([N+](=O)[O-])c1)Nc1nc2ccccc2s1,67.1%
19,O=C(O)c1ccc(P(=O)(O)O)c([N+](=O)[O-])c1,104%
20,Nc1nccc(Nc2ccccc2)n1,108%

row,SMILES,growth
1,CN(C)CCN1C(=O)c2cccc3cc(N)cc(c23)C1=O,-5.76% (active)
2,COc1ccc(C2CC(c3ccc(N(C)C)cc3)=NN2c2ccc(S(N)(=O)=O)cc2)cc1 (stereo not given),48.6%
3,Cc1cc(Nc2ccc(Cl)cc2)nc(NCCCNc2ccnc3cc(Cl)ccc23)n1,-3.7% (active)
4,C=C(NC(=O)C(=C)NC(=O)c1csc(C2=NC3c4csc(n4)C4NC(=O)c5csc(n5)C(C(C)(O)C(C)O)NC(=O)C5CSC(=N5)/C(=C/C)NC(=O)C(C(C)O)NC(=O)c5csc(n5)C3(CC2)NC(=O)C(C)NC(=O)C(=C)NC(=O)C(=C)NC(=O)C(C(C)C)NC2C=Cc3c(C(C)O)cc(nc3C2O)C(=O)OC4C)n1)C(N)=O (stereo not given),6.53% (active)
5,CCCCCCCCCCCCCCCC(=O)OC1[C@@H](OC(=O)CCCCCCCCCCCCCCC)[C@@H](C(=O)N[C@@H](CCCCN)C(=O)OC)O[C@H]1n1cnc2c(=O)[nH]c(NC(=O)C(C)C)nc21 (stereo not given in full),120%
6,COc1cc(C(=O)/C=C/c2cc(-c3cc(OC)c(OC)c(OC)c3)n[nH]2)cc(OC)c1OC,34.2%
7,Cc1cc(C)c(CCc2cc(C)c(C)cc2C)cc1C,92.9%
8,COc1cc(/C=C/C(=O)c2ccc(Cl)cc2)ccc1OS(=O)(=O)c1ccc(C)cc1,92.5%
9,Nc1c(C(=O)Nc2ccccc2)sc2nc3c(cc12)CCCC3,49.9%
10,O=C(CCCCC[P+](c1ccccc1)(c1ccccc1)c1ccccc1)NC(COC(=O)C(Cl)Cl)(COC(=O)C(Cl)Cl)COC(=O)C(Cl)Cl,100%
11,COc1cc(-c2nn3c(/C=C4/C(=O)Nc5ccccc54)c(-c4ccc(C)cc4)nc3s2)cc(OC)c1OC,-17.3% (active)
12,COc1ccc(C2=Nc3c(C)nn(-c4ccccc4)c3NC(c3ccc(Oc4ccnc5cc(Cl)ccc45)c(OC)c3)C2)cc1 (stereo not given),43%
13,O=S(=O)(NCCCNc1nccc(-c2c(-c3ccc(F)cc3)nc3sccn23)n1)c1ccc2ccccc2c1,56.8%
14,Cc1cc(O)c(C(C)(C)C)cc1Sc1cc(C(C)(C)C)c(O)cc1C,28.3%
15,CCN1CCCC1CNC(=O)c1ncc(-c2ccc(C(F)(F)F)cc2)c(NC2CCCCCC2)n1 (stereo not given),78%
16,O=C(O)CN1C(=O)c2cccc3cccc(c23)C1=O,100%
17,COc1cc(-c2cc(-c3cc4c([nH]c5ccccc54)c(-c4cc(OC)c(OC)c(OC)c4)n3)cc(-c3ccccc3)n2)cc(OC)c1OC,58.6%
18,CN(Cc1ccccc1)Cc1ccc([N+](=O)[O-])cc1I,91%
19,COc1cc(-c2cc(/C=C/C(=O)c3ccc4c(c3)OCO4)[nH]n2)cc(OC)c1OC,76.6%
20,Cc1ncc(-c2ccoc2)c(NC2CCCCCC2)n1,105%
